FBPA Giardia inh – qHTS Assay for Inhibitors of Fructose-1,6-bisphosphate Aldolase from Giardia Lamblia; A8B2U2; purified Giardia FBPA; Potency, µM (doses to about 59.6 µM), inactives show at the top dose activity, negative = inhibition, usual class: inhibitors; hit rate 0.71% among 290,000; AID 2451, 2010; further: potency means the concentration at half of the fitted maximal effect; on the % scale 0 is the no-effect control and ±100 the full control effect; nearly all actives have a fitted effect of over 55% in size
Target sequence (A8B2U2 whole entry, looked up): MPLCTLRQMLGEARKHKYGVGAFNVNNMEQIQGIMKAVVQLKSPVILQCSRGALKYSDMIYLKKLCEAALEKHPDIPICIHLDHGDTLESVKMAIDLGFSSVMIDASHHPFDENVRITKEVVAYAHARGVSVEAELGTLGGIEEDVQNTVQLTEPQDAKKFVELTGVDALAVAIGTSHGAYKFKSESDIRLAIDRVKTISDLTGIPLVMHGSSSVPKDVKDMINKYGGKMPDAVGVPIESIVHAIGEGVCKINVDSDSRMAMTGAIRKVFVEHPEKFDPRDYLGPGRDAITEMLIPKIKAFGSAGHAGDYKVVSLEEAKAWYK
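Giardia FBPA (40 nM reagent) was preincubated 10 min at RT with compound (up to 57.5 uM final), then substrate plus GAPDH/TPI/NAD/arsenate coupling system with diaphorase/resazurin was added; resorufin fluorescence (525/598 nm) was read after 20 min.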
Pf growth 48h – Primary qHTS for delayed death inhibitors of the malarial parasite plastid, 48 hour incubation; P. falciparum luciferase growth in erythrocytes, 48 h; Potency, µM (top dose mostly 28.7 µM), without a hit: at the top dose activity change, negative = inhibition, actives largely listed as inhibitors; hit rate 5.9% among 310,000; further: potency means the concentration at half of the fitted maximal effect; on the % scale 0 is the no-effect control and ±100 the full control effect
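First compound was added to culture medium, then infected red cells at 0.1% parasitemia and 2% hematocrit (final). After incubation at 37 C under 5% CO2, luciferase detection reagent was dispensed and light output recorded.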
Pf growth 96h – Primary qHTS for delayed death inhibitors of the malarial parasite plastid, 96 hour incubation. P. falciparum luciferase reporter growth, 96 h. Potency, µM (highest dose often 28.7 µM), for the others: top-dose activity change, negative = inhibition, actives largely listed as inhibitors. hit rate 6.9% among 320,000; further: potency means the concentration at half of the fitted maximal effect; on the % scale 0 is the no-effect control and ±100 the full control effect
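Readout is luminescence from an integrated firefly luciferase in P. falciparum. Red cells, 2% hematocrit and 0.05% parasitemia final, were cultured with compound through two parasite generations (96 hours) at 37 C, 5% CO2.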
Shiga inhibitor – A qHTS for Small Molecule Inhibitors of Shiga Toxin | Vero cells, Shiga toxin protein synthesis inhibition reporter | hit rate 9.2% among 290,000 | inhibition, % at 38.7 µM | AID 2315, 2010; in the data active means inhibition mostly above about 28%, no sharp cut-off; inactive means mostly below about 43%; further: 0% is about no effect
Cycloheximide cs – Cycloheximide Counterscreen for Small Molecule Inhibitors of Shiga Toxin. cell reporter, cycloheximide protein synthesis inhibition counterscreen. max response, %. hit rate 12% among 300,000. AID 2314, 2010; in the data active means max response mostly above about 13%, no sharp cut-off; inactive means mostly below about 14%; further: read at 38.3 µM for the half of the compounds with a filed dose; 0% is about no effect
NS1 function inh – qHTS Assay for Inhibitors of Influenza NS1 Protein Function | Potency, µM (series often up to 46.1 µM), without a hit: at the top dose activity, positive = more growth | hit rate 0.4% among 270,000 | AID 2326, 2010; calls by dose curve; further: potency means the concentration at half of the fitted maximal effect; actives are rising curves; nearly all actives have a fitted effect of over 50% in size
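In this qHTS, NS1 from influenza A is expressed in budding yeast, where it slows growth. Cells are switched from glucose to 2% galactose medium (pH 6.0, -URA), treated with compound, and growth recovery is read at OD600.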
Starred values were filed as active, the others as inactive; ? = inconclusive; nt = no result shown; [ ] = another dose, or the depositor's remark. The list is not random: actives were taken first. Their share in the collection is about 21%. Unless noted, the call rests on the fitted dose curve; in most records, active means well fitted curve in the direction sought with a large enough effect; inconclusive means small, poorly fitted or top-dose-only effect, or another doubt; inactive means no such curve, though single readings can be large; an effect the other way counts as inactive or inconclusive.

SMILES	FBPA Giardia inh	Pf growth 48h	Pf growth 96h	Shiga inhibitor	Cycloheximide cs	NS1 function inh
COc1cc(OC)cc(C(=O)NC(=S)Nc2cccnc2)c1	-31%	0%	1%	26	17	2%
COC(=O)c1[nH]c2ccc(Cl)cc2c1NC(=O)CCN1CCN(C2CCCCC2)CC1	-4%	12µM*	3.7µM*	-8	16	-6%
CCOc1ccc(NS(=O)(=O)c2ccc(C(=O)NC3CCC(O)CC3)cc2)cc1 (stereo not given)	nt	-9%	-15%	nt	nt	nt
S=C(Nc1ccc2snnc2c1)N1CCN(c2ccccn2)CC1	-7%	nt	12%	22	2	8%
CS(=O)(=O)N1CCN(c2ncnc3c2cnn3-c2ccccc2)CC1	-2%	26%	-7%	7	6	-8%
CC(C)=NNC(=O)C1=NNC(=O)C1	-6%	?	18%	1	-2	-4%
Cc1cc(C)c(C)c(S(=O)(=O)NCCCN2CCCC2=O)c1C	12%	2%	100%	16	-2	-1%
CCc1ccc2[nH]c(=O)c(CN(CCN(CC)CC)C(=O)Nc3ccccc3OC)cc2c1	-2%	15µM*	31%	-19	-3	-5%
O=C(CN(C(=O)c1csnn1)c1ccccc1F)NC1CCCCC1	7%	11%	0%	2	-5	0%
N/C(=N\OC(=O)C12CC3CC(CC(C3)C1)C2)c1cccnc1	5%	?	?	17	19*	-2%
NC(=O)c1cc(S(=O)(=O)N2CCCC2)ccc1OCCOc1ccccc1F	nt	?	4%	nt	nt	nt
COc1cc(C(=O)NC2CCCNC2)cc(OC)c1OC (stereo not given)	2%	nt	nt	-5	-3	nt
CCN(CC)S(=O)(=O)c1ccc(C)c(NC(=O)CNc2cccc(S(=O)(=O)N3CCCC3)c2)c1	nt	12µM*	-17%	nt	nt	nt
COC(=O)CC(NC(=O)c1ccco1)c1ccc(C(C)C)cc1 (stereo not given)	0%	-17%	nt	-15	-2	-2%
C=CCOc1ccc2c(=O)n(C)c3ccccc3c2c1	-9%	nt	nt	8	9	nt
CC1CCCCC1NC(=O)CCCn1c(=S)[nH]c2ccccc2c1=O (stereo not given)	2%	?	15µM*	-2	1	nt
CC(=O)Nc1ccc(/C=N/N2CCCCC2)cc1	-2%	255%	79%	116*	44*	nt
CCOc1ccc(NC(=O)N(C2CCCCCC2)C2CCN(C(C)=O)CC2)cc1	-14%	22%	57%	16	7	-5%
COc1ccc(C2Nc3ccccc3C(=O)N2O)cc1OC (stereo not given)	4%	21%	-3%	16	20*	-2%
Nc1ccn(Cc2ccccc2)n1	4%	-1%	?	-16	4	nt
O=C1C=CC(=O)c2c(O)c(Cl)c(Cl)c(O)c21	13µM*	nt	nt	nt	nt	nt
O=C(c1ccccc1Cl)N1CCc2ccccc2C1	-6%	-24%	nt	17	9	-5%
Cc1nnc2sc(SCc3ccccc3Cl)nn2c1=O	4%	?	?	26	3	nt
Cc1ccc(-c2nn3c(C)nnc3c3ccccc23)cc1S(=O)(=O)NCc1ccco1	-3%	?	31%	37*	51*	-41%
O=C(CC(c1ccccc1)c1cc(Br)ccc1O)N1CCCCC1 (stereo not given)	-5%	13µM*	?	-11	1	-30%
SMILES	FBPA Giardia inh	Pf growth 48h	Pf growth 96h	Shiga inhibitor	Cycloheximide cs	NS1 function inh
CC(=O)Nc1ccc(Sc2ncnc3scc(-c4ccccc4)c23)cc1	2%	-12%	?	-5	-8	-10%
CCOCCCNC(=O)CCn1nc(-c2ccc(Cl)cc2)ccc1=O	15%	24%	0%	-3	3	7%
Cc1cc(Br)c(OCc2ccc(C(=O)N/N=C/c3ccc[nH]3)cc2)c(Br)c1	nt	2.6µM*	10µM*	nt	nt	nt
Cc1ccc(CNc2ncnc3ccc(-c4c(C)noc4C)cc23)cc1	-1%	nt	nt	25	13	nt
CC(C)(C)OC(=O)NNC(=O)c1ccc(Cl)cc1	1%	21%	13%	26	13*	9%
COc1ccc(CCN2CCC[C@H](CN3CCc4cc(OC)c(OC)cc4CC3=O)C2)cc1OC	-8%	nt	nt	-7	-4	nt
Cc1nn(C)cc1CNC(=O)Nc1ccc(Br)cc1Cl	1%	?	?	19	5	-2%
COc1ccc(S(=O)(=O)N2CCOCC2)cc1NC(=O)c1c(-c2ccccc2)noc1C	nt	?	10µM*	nt	nt	nt
O/N=C(/c1ccccc1)c1cc2cc(Br)cc(Br)c2o1	2%	-7%	8%	4	-3	6%
Cc1ccc2c(c1)nnn2C1CCN(S(=O)(=O)c2ccc3ccccc3c2)CC1	2%	10µM*	-19%	-3	-2	7%
Cc1cccc(NC(=O)C2COc3ccccc3O2)n1 (stereo not given)	4%	?	-4%	55*	47*	-33%
O=c1cc(-c2ccccc2)[nH]c2cc(Cl)ccc12	2%[89.2 µM]	4.7µM*	8.3µM*	-14	5	-1%
O=C(NCCN1C(=O)C2C3C=CC(C3)C2C1=O)Nc1ccccc1 (stereo not given)	6%	nt	?	9	20	-9%
CCN(CC)CCn1c(-c2ccccc2)nc2c(NCCOC)nc(C)nc21	5%	nt	nt	nt	nt	nt
CC(=O)c1ccc(NC(=O)/C(Cl)=C/c2ccccc2)cc1	7%	94%	-26%	147*	41*	-3%
O=C(CCCOc1ccc(Cl)cc1Cl)NCc1ccccn1	3%	20%	25%	41	6	-13%
c1ccc(C(c2ccccc2)N2CCC3(CCNCC3)CC2)cc1	0%	nt	nt	nt	nt	nt
C[C@@H](SCc1ccccc1)C(=O)O	nt	nt	nt	nt	nt	1%
CCN(CC)CCC(c1ccc(N(C)C)cc1)c1c(OC)cc(OC)c2c1OC(=O)CC2c1ccc(N(C)C)cc1 (stereo not given)	-2%	nt	nt	27	-3	nt
C/C(=N\NC(=O)c1sccc1-n1cccc1)c1cccs1	1%	-2%	34%	54*	19	nt
O=C(COC(=O)C1CCN(S(=O)(=O)c2ccccc2)CC1)NC(=O)c1ccc(OC(F)F)cc1	3%	-9%	-13%	-8	-3	16%
CC(OC(=O)C1CC1)C(=O)Nc1ncc(Cl)cc1Cl (stereo not given)	nt	45%	55%	nt	nt	nt
CCN(CC)S(=O)(=O)c1ccc(C(=O)N2CCN(CCN3C(=O)c4cccc5cccc(c45)C3=O)CC2)cc1	1%	?	2.9µM*	10	-3	nt
O=C(Nc1cc(S(=O)(=O)N2CCOCC2)ccc1N1CCOCC1)c1cnccn1	13%	-16%	0%	-9	-3	2%

Screening data deposited in PubChem by National Center for Advancing Translational Sciences (NCATS).
